From the supplement of paper PMC7765376
Where a name gives a salt, the structure may show the parent alone. Over roughly 1,500 compounds, “Excess HSA synergy score (sum over dose matrix of excess over highest single agent)” has its median near 43; the lowest 2% begin near -900. What follows is part of a selection rich in the lowest values, with near analogues and random picks from the rest.

Test system: PEO-1
Test: Excess HSA synergy score (sum over dose matrix of excess over highest single agent) (score (summed % response)); higher = less synergy / more antagonism (negative = synergy)
Conditions: 72 h, read-out: viability/apoptosis luminescence (CellTiter-Glo or Caspase3-Glo / not stated per table)
[1] = matrix design: 6x6, 5-fold dilutions (primary screen)
[2] = matrix design: 10x10, 9-step dilutions (confirmatory)

| Structure (SMILES) | Excess HSA synergy score [1] | Excess HSA synergy score [2] |
| --- | --- | --- |
| CC(C)(O)c1cc2nc(-c3cnc(N)nc3)nc(N3CCOCC3)c2s1 + CC[C@H](NC(=O)[C@H](C)NC)C(=O)N1C[C@@H](O)C[C@H]1Cc1c(-c2[nH]c3cc(F)ccc3c2C[C@@H]2C[C@H](O)CN2C(=O)[C@H](CC)NC(=O)[C@H](C)NC)[nH]c2cc(F)ccc12 [Birinapant] | 72.3 | – |
| N=C(NCCCCCCNC(=N)NC(=N)Nc1ccc(Cl)cc1)NC(=N)Nc1ccc(Cl)cc1 [Chlorhexidine] + CC[C@H](NC(=O)[C@H](C)NC)C(=O)N1C[C@@H](O)C[C@H]1Cc1c(-c2[nH]c3cc(F)ccc3c2C[C@@H]2C[C@H](O)CN2C(=O)[C@H](CC)NC(=O)[C@H](C)NC)[nH]c2cc(F)ccc12 [Birinapant] | -4.24 | – |
| CN(C)/[N+]([O-])=N/Oc1cc(ON[N+](=O)N2CCN(C(=O)c3cc(Cc4n[nH]c(=O)c5ccccc45)ccc3F)CC2)c([N+](=O)[O-])cc1[N+](=O)[O-] + CC[C@H](NC(=O)[C@H](C)NC)C(=O)N1C[C@@H](O)C[C@H]1Cc1c(-c2[nH]c3cc(F)ccc3c2C[C@@H]2C[C@H](O)CN2C(=O)[C@H](CC)NC(=O)[C@H](C)NC)[nH]c2cc(F)ccc12 [Birinapant] | 162 | – |
| CCOC(=O)N1c2ccc(C(F)(F)F)cc2[C@@H](N(Cc2cc(C(F)(F)F)cc(C(F)(F)F)c2)C(=O)OC)C[C@H]1CC [Torcetrapib] + CC[C@H](NC(=O)[C@H](C)NC)C(=O)N1C[C@@H](O)C[C@H]1Cc1c(-c2[nH]c3cc(F)ccc3c2C[C@@H]2C[C@H](O)CN2C(=O)[C@H](CC)NC(=O)[C@H](C)NC)[nH]c2cc(F)ccc12 [Birinapant] | -42.4 | – |
| CN1CCCC(n2nc(Cc3ccc(Cl)cc3)c3ccccc3c2=O)CC1 (stereo not drawn) [Azelastine hydrochloride] + CC[C@H](NC(=O)[C@H](C)NC)C(=O)N1C[C@@H](O)C[C@H]1Cc1c(-c2[nH]c3cc(F)ccc3c2C[C@@H]2C[C@H](O)CN2C(=O)[C@H](CC)NC(=O)[C@H](C)NC)[nH]c2cc(F)ccc12 [Birinapant] | -156 | – |
| CN(C)c1nc(Cc2ccc(NC(=O)c3ccc4ccccc4c3)cc2)nc(Cl)c1CC(=O)O + CC[C@H](NC(=O)[C@H](C)NC)C(=O)N1C[C@@H](O)C[C@H]1Cc1c(-c2[nH]c3cc(F)ccc3c2C[C@@H]2C[C@H](O)CN2C(=O)[C@H](CC)NC(=O)[C@H](C)NC)[nH]c2cc(F)ccc12 [Birinapant] | 169 | – |
| COc1ccc(-c2ccc3c(N4CCOCC4)nc(N4C[C@@H](C)O[C@@H](C)C4)nc3n2)cc1CO + CC[C@H](NC(=O)[C@H](C)NC)C(=O)N1C[C@@H](O)C[C@H]1Cc1c(-c2[nH]c3cc(F)ccc3c2C[C@@H]2C[C@H](O)CN2C(=O)[C@H](CC)NC(=O)[C@H](C)NC)[nH]c2cc(F)ccc12 [Birinapant] | -161 | – |
| N#CN=C(NCCCCCCOc1ccc(Cl)cc1)Nc1ccncc1 + CC[C@H](NC(=O)[C@H](C)NC)C(=O)N1C[C@@H](O)C[C@H]1Cc1c(-c2[nH]c3cc(F)ccc3c2C[C@@H]2C[C@H](O)CN2C(=O)[C@H](CC)NC(=O)[C@H](C)NC)[nH]c2cc(F)ccc12 [Birinapant] | -214 | -1410 |
| N#Cc1ccc(COC[C@H]2O[C@@H](n3c(NCc4ccc(Cl)c(Cl)c4)nc4c(N)ncnc43)[C@H](O)[C@@H]2O)cc1 + CC[C@H](NC(=O)[C@H](C)NC)C(=O)N1C[C@@H](O)C[C@H]1Cc1c(-c2[nH]c3cc(F)ccc3c2C[C@@H]2C[C@H](O)CN2C(=O)[C@H](CC)NC(=O)[C@H](C)NC)[nH]c2cc(F)ccc12 [Birinapant] | -237 | – |
| COc1ccc(-c2nc(N3CCOCC3)c3sc(CN(C)c4ncc(C(=O)NO)cn4)cc3n2)cn1 + CC[C@H](NC(=O)[C@H](C)NC)C(=O)N1C[C@@H](O)C[C@H]1Cc1c(-c2[nH]c3cc(F)ccc3c2C[C@@H]2C[C@H](O)CN2C(=O)[C@H](CC)NC(=O)[C@H](C)NC)[nH]c2cc(F)ccc12 [Birinapant] | -204 | -1340 |
| COc1ccc(S(=O)(=O)N(C(C)=O)c2ccccc2/C=C/c2cc[n+]([O-])cc2)cc1 + CC[C@H](NC(=O)[C@H](C)NC)C(=O)N1C[C@@H](O)C[C@H]1Cc1c(-c2[nH]c3cc(F)ccc3c2C[C@@H]2C[C@H](O)CN2C(=O)[C@H](CC)NC(=O)[C@H](C)NC)[nH]c2cc(F)ccc12 [Birinapant] | -72.6 | – |
| C/C(=N\NC(=S)N1CCC1)c1ccccn1 + CC[C@H](NC(=O)[C@H](C)NC)C(=O)N1C[C@@H](O)C[C@H]1Cc1c(-c2[nH]c3cc(F)ccc3c2C[C@@H]2C[C@H](O)CN2C(=O)[C@H](CC)NC(=O)[C@H](C)NC)[nH]c2cc(F)ccc12 [Birinapant] | -323 | -1630 |
| O=C(c1cc(Cc2n[nH]c(=O)c3ccccc23)ccc1F)N1CCN(C(=O)C2CC2)CC1 [Olaparib] + CC[C@H](NC(=O)[C@H](C)NC)C(=O)N1C[C@@H](O)C[C@H]1Cc1c(-c2[nH]c3cc(F)ccc3c2C[C@@H]2C[C@H](O)CN2C(=O)[C@H](CC)NC(=O)[C@H](C)NC)[nH]c2cc(F)ccc12 [Birinapant] | -98.9 | -1730 |
| CC(C)C[C@@H](C=O)NC(=O)[C@H](CC(C)C)NC(=O)[C@H](CC(C)C)NC(=O)OCc1ccccc1 + CC[C@H](NC(=O)[C@H](C)NC)C(=O)N1C[C@@H](O)C[C@H]1Cc1c(-c2[nH]c3cc(F)ccc3c2C[C@@H]2C[C@H](O)CN2C(=O)[C@H](CC)NC(=O)[C@H](C)NC)[nH]c2cc(F)ccc12 [Birinapant] | 36.9 | – |
| Cc1nc(N)ncc1-c1nc(N2CCOCC2)c2sc(C(C)(C)O)cc2n1 + CC[C@H](NC(=O)[C@H](C)NC)C(=O)N1C[C@@H](O)C[C@H]1Cc1c(-c2[nH]c3cc(F)ccc3c2C[C@@H]2C[C@H](O)CN2C(=O)[C@H](CC)NC(=O)[C@H](C)NC)[nH]c2cc(F)ccc12 [Birinapant] | -47.1 | – |
| O=C(NC1CC1)c1cccc(-c2ccc3c(NC(=O)C4CC4)n[nH]c3c2)c1 + CC[C@H](NC(=O)[C@H](C)NC)C(=O)N1C[C@@H](O)C[C@H]1Cc1c(-c2[nH]c3cc(F)ccc3c2C[C@@H]2C[C@H](O)CN2C(=O)[C@H](CC)NC(=O)[C@H](C)NC)[nH]c2cc(F)ccc12 [Birinapant] | 81.8 | – |
| CN1C(=O)C[C@@H](C(=O)N[C@@H](Cc2c[nH]cn2)C(=O)N2CCC[C@H]2C(N)=O)NC1=O [Taltirelin] + CC[C@H](NC(=O)[C@H](C)NC)C(=O)N1C[C@@H](O)C[C@H]1Cc1c(-c2[nH]c3cc(F)ccc3c2C[C@@H]2C[C@H](O)CN2C(=O)[C@H](CC)NC(=O)[C@H](C)NC)[nH]c2cc(F)ccc12 [Birinapant] | 10.4 | – |
| Cc1n[nH]c(C)c1Cc1sc2c(c1C(=O)N1C[C@H](O)CO1)c(=O)n(C)c(=O)n2CC(C)C + CC[C@H](NC(=O)[C@H](C)NC)C(=O)N1C[C@@H](O)C[C@H]1Cc1c(-c2[nH]c3cc(F)ccc3c2C[C@@H]2C[C@H](O)CN2C(=O)[C@H](CC)NC(=O)[C@H](C)NC)[nH]c2cc(F)ccc12 [Birinapant] | 60.3 | – |
| Nc1nc(=O)c2c([nH]1)NCC(CNc1ccc(C(=O)N[C@@H](CCC(=O)O)C(=O)O)cc1)N2C=O (stereo partly drawn) [Calcium folinate] + CC[C@H](NC(=O)[C@H](C)NC)C(=O)N1C[C@@H](O)C[C@H]1Cc1c(-c2[nH]c3cc(F)ccc3c2C[C@@H]2C[C@H](O)CN2C(=O)[C@H](CC)NC(=O)[C@H](C)NC)[nH]c2cc(F)ccc12 [Birinapant] | 148 | – |
